Outcome and AC50 data for 40 molecules are collected here from PubChem BioAssay (EPA / NIEHS).

Active and inactive are the calls of the source. How the source made its calls: active means hit-call score of the fitted dose curve at least 0.9, where 1 is the maximum; inactive means score below 0.9.

The test in a line: BSK_3C_VCAM1: BioMAP Diversity Plus: 3C Assay for Vascular cell adhesion molecule 1 (VCAM1) Biomarker Activity (AID 2282999). The conditions noted are these: BioMAP 3C HUVEC, VCAM1 ELISA, cytokine-stimulated; actives raise or lower the signal. The protocol:
BSK_3C is a cell-based, multiplexed-readout assay that uses umbilical vein endothelium, a human vascular primary cell, with measurements taken at 24 hours after chemical dosing in a 96-well plate.BSK_3C_VCAM1 is an assay component measured in the BSK_3C assay. It measures VCAM-1 antibody related to regulation of gene expression using ELISA technology.Data from the assay component BSK_3C_VCAM1 was analyzed into 1 assay endpoint. This assay endpoint, BSK_3C_VCAM1, was analyzed with bidirectional fitting relative to DMSO as the negative control and baseline of activity. Using a type of binding reporter, gain or loss-of-signal activity can be used to understand changes in the signaling as they relate to the gene VCAM1. Furthermore, this assay endpoint can be referred to as a primary readout, because this assay has produced multiple assay endpoints where this one serves a signaling function. To generalize the intended target to other relatable targets, this assay endpoint is annotated to the cell adhesion molecules intended target family, where the subfamily is Immunoglobulin CAM.
The levels of cell surface (or secreted, indicated by the prefix "s") biomarker endpoints were measured by ELISA. Overt cytotoxicity to cells in confluent adherent cultures (all systems other than the BT system) was assessed by measuring total protein levels using sulforhodamine B (SRB) staining in parallel cultures at the time of biomarker measurements, indicated as SRB endpoints. For proliferation assays for adherent cell types, individual cell types are cultured at sub-confluence and relative cell numbers quantified by SRB staining at time points optimized for each system (48 h: 3C and CASM3C systems; 72 h: BT and HDF3CGF systems; 96 h: SAg system). SRB was performed by staining cells with 0.1% SRB after fixation with 10% TCA and reading wells at 560 nm.Viability and proliferation of PBMC (T cells) was quantified by Alamar Blue reduction for the SAg and BT systems. For PBMC viability (referred to as PBMC Cytotoxicity within the assay endpoint names), cells were plated (75,000/well in a 96-well plate) and then chemical samples added for 1 h before addition of activators, SEB and TSST-1 (20 ng/mL final concentration each). Cells were incubated for 90 h. Then, Alamar Blue (20 uL/well) (Invitrogen, Cat DAL1100) was added for 6 h, and the plates were read with a fluorescence microplate reader at 546/580 nm (excitation/emission). For PBMC proliferation, cells were plated and activated as above but incubated for only 16 h prior to addition of Alamar Blue. Plates were read after 6 h.
A general note: ELISA stands for enzyme-linked immunosorbent assay.
Regarding `CCn1nc(Cc2ccccc2)cc1C1CCN(C[C@H]2C[C@H](N(C)[C@@H](C(=O)O)C(C)C)C[C@@H]2c2cccc(F)c2)CC1`, the result was inactive.

In the case of `CC(C)c1cccc(C(C)C)c1N1C(=O)c2ccc(O)cc2C1=O`, the AC50 (in general, the concentration at which the activity in the assay is half-maximal) is 16.7 µM (active).

Take `CC(C)(O)c1coc(S(=O)(=O)NC(=O)Nc2c3c(cc4c2CCC4)CCC3)c1`: the result was inactive.

Take `COC(=O)c1c(Cl)c(Cl)c(C(=O)OC)c(Cl)c1Cl`: the outcome was inactive.

Take `CCCCC(CC)COC(=O)CCCCCCCCC(=O)OCC(CC)CCCC` (stereo not given): the result was inactive.

Consider `Cc1ccc(C)c(O)c1`, for which the result was inactive.

Take `Cn1c(=O)c2c(ncn2C)n(C)c1=O`: the outcome was inactive.

Take `Nc1ccc(Nc2ccccc2)cc1`: the concentration at half-maximal activity (AC50) was 4.54 µM (active).

With `CN(C)c1ccc(N=NS(=O)(=O)O)cc1`, the AC50 was 6.47 µM (active).

For `CNS(=O)(=O)c1cc(C(=O)N2CCC(CCN3C4CCC3CC(n3c(C)nc5ccccc53)C4)(c3cccc(F)c3)CC2)c(Cl)cc1F` (stereo not given), the AC50 is 13.5 µM (active).

As to `Fc1ccccc1[C@@H](F)COC1CCC(Nc2ncnc3[nH]ncc23)CC1` (stereo not given in full), the outcome was inactive.

As for `CC(=O)OC[C@H]1O[C@@](COC(C)=O)(O[C@H]2O[C@H](COC(C)=O)[C@@H](OC(C)=O)[C@H](OC(C)=O)[C@H]2OC(C)=O)[C@@H](OC(C)=O)[C@@H]1OC(C)=O`, the outcome was inactive.

For the molecule `C[C@](N)(Cc1ccc(O)c(O)c1)C(=O)O`, the outcome was inactive.

Take `CC(=O)c1ccc2c(c1)[C@H](NC(=O)c1ccc(F)cc1)[C@@H](O)C(C)(C)O2`: the result was inactive.

As for `CC[C@H]1CC[C@H](NCc2cc3c(cc2OC)[C@H]2C[C@H]2C(=O)N3C)[C@H](c2ccccc2)N1`, the outcome was inactive.

As for `CNCc1ccc(NC(=O)c2c[nH]c3c2C(=O)CCC3)cc1`, the outcome was inactive.

As for `CC(C)=CCCC(C)=CC=O`, the outcome was inactive.

`CCOCCOCCOCCO`: the outcome was inactive.

With `CCOC(=O)c1ccc(C2CCC(NC[C@H](O)COc3ccc(O)c(NS(C)(=O)=O)c3)CC2)cc1` (stereo not given in full), the AC50 is 30.5 µM (active).

Turning to `COCCOc1cc2cc(C(=O)NC3CCN(C(C)C)CC3)n(CC(=O)Nc3ccc(Cl)cn3)c2cn1`, the result was inactive.

Turning to `CC(O)CN(CCN(CC(C)O)CC(C)O)CC(C)O` (stereo not given), the outcome was inactive.

As for `Nc1cccc(N)c1`, the outcome was inactive.

For `CC(C)CC(C)(O)C#CC(C)(O)CC(C)C` (stereo not given), the outcome was inactive.

On to `O=c1n(CC2CO2)c(=O)n(CC2CO2)c(=O)n1CC1CO1` (stereo not given), for which the AC50 is 26.3 µM (active).

For the molecule `CC(=O)OCCC(C)C`, the result was inactive.

Consider `CC[C@H](C)C(=O)O[C@H]1C[C@@H](C)C=C2C=C[C@H](C)[C@H](CC[C@@H]3C[C@@H](O)CC(=O)O3)[C@H]21`, for which the AC50 is 33.7 µM (active).

As for `C=CC(=C)CCC=C(C)C`, the outcome was inactive.

Take `CCOC(=O)CC(CC(=O)OCC)(OC(C)=O)C(=O)OCC`: the outcome was inactive.

Consider `Cn1c(=O)cc(Oc2ccc(F)cc2F)c2cnc(NCC(C)(C)O)nc21`, for which the result was inactive.

Consider `CC(C)CCCCCCOC(=O)c1ccc(C(=O)OCCCCCCC(C)C)c(C(=O)OCCCCCCC(C)C)c1`, for which the outcome was inactive.

`O=C1CCC(N2C(=O)c3ccccc3C2=O)C(=O)N1` (stereo not given): the result was inactive.

As to `Cc1[nH]cnc1C[C@H]1CCc2c(C)c3ccccc3n2C1=O`, the result was inactive.

Take `CC/C(=C\C(=N/O)C(N)=O)C(C)[N+](=O)[O-]` (stereo not given): the AC50 is 20 µM (active).

On to `On1ccccc1=S`, for which the AC50 was 24.7 µM (active).

As for `CC1(C)C(=O)N(Br)C(=O)N1Br`, the result was inactive.

In the case of `COCCOCCOCCOC`, the result was inactive.

`O=C1CCCCCN1`: the outcome was inactive.

For the molecule `O=C(O)c1cc(N=Nc2ccc(S(=O)(=O)Nc3ccccn3)cc2)ccc1O`, the outcome was inactive.

Take `C=CCCCCCCCCC(=O)O`: the outcome was inactive.

Take `CCCCCCCCCCCCCCCO`: the AC50 is 15.4 µM (active).
